HEK293 viab: counter-screen for SNCA expression inhibitors: cell viability; HEK-293-SNCA-luc viability, GF-AFC fluorescence, 24 h; Potency, µM (highest dose often 57.1 µM), hits mostly cytotoxic; hit rate 0.12% among 150,000; further: nearly all actives have a fitted effect of over 30% in size
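HEK-293-SNCA-luc cells (1500/well) plated 24 h, then exposed 24 h to a dilution series; GF-AFC added 30 min at 37C, fluorescence 405/540 nm; normalised to medium-only and DMSO wells, Hill fit.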
hNpr1 antagonist: antagonists of human natriuretic peptide receptor Npr1; P16066; Potency, µM (top dose mostly 46.3 µM), usual class: inhibitors; AID 1347048; hit rate 1.6% among 76,000; HEK293 hNpr1 GloSensor cGMP, ANP-stimulated luminescence; calls by dose curve; further: nearly all actives have a fitted effect of over 60% in size
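Compound pre-incubated 30 min at room temperature on GloSensor-loaded HEK293 cells stably carrying hNpr1 and the pGS-40F cGMP biosensor. Stimulation uses hNppA at 0.1 nM final; luminescence is taken at baseline and 20 min post-agonist.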
SNCA expr inhib: SNCA gene expression inhibition. HEK-293 SNCA-luciferase knock-in, luminescence, 24 h. Potency, µM (highest dose often 57.2 µM), most hits filed as inhibitors. hit rate 0.17% among 140,000; further: nearly all actives have a fitted effect of over 45% in size
Luciferase inh: inhibitors of firefly (Photinus pyralis) luciferase | P08659 | purified P. pyralis luciferase, luminescence, biochemical | Potency, µM (titrated, usually from 115 µM), usual class: inhibitors | hit rate 2.5% among 76,000 | AID 1347043; further: nearly all actives have a fitted effect of over 65% in size
Target sequence (P08659 whole entry, looked up): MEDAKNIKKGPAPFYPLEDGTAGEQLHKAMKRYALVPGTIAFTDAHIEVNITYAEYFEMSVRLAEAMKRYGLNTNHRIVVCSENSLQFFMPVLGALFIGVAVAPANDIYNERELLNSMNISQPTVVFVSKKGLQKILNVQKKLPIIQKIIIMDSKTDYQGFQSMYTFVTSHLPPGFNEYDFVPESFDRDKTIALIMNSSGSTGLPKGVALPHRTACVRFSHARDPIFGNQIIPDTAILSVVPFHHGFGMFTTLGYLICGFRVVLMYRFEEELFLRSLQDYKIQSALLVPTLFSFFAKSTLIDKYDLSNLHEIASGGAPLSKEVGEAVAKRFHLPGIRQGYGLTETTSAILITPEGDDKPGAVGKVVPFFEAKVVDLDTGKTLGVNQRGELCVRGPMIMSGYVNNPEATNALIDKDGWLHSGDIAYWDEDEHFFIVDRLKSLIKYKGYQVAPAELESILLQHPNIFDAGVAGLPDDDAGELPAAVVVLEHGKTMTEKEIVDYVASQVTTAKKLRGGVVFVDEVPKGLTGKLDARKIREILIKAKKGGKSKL
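Luminescence read by CCD imaging after purified firefly luciferase (10nM final) was added to substrate buffer holding 10uM D-luciferin and 10uM ATP, pH 7.5, pre-dosed with compound.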
3T3 cytotox: NIH 3T3 cell cytotoxicity; NIH 3T3 viability, CellTiter-Glo ATP luminescence, 48-72 h; Potency, µM (doses to about 96.7 µM), actives largely listed as inhibitors; hit rate 4.3% among 94,000; AID 1345082; further: nearly all actives have a fitted effect of over 55% in size
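NIH 3T3 cells at 400 cells/well received 23 nL of compound by pintool and were incubated 48 or 72 h at 37 °C. Viability was read as ATP-coupled CellTiter-Glo luminescence.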
HEK cytotox: HEK 293 cell cytotoxicity. HEK 293 viability, ATP luminescence (CellTiter-Glo), 48-72 h. Potency, µM (titrated, usually from 115 µM), usual class: inhibitors. hit rate 6.6% among 94,000. AID 1345083; further: nearly all actives have a fitted effect of over 60% in size
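HEK 293 cells seeded at 250 cells/well were exposed to compound for 48 or 72 hr at 37 degree Celsius. Viability taken as ATP content by CellTiter-Glo luminescence.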
Of the large screens only hits and unclear results are named; the others gave an inactive call. A selection: hits, their analogues and other compounds. The true share with any hit is near 7.4%. Unless noted, the call rests on the fitted dose curve; in most records, active means well fitted curve in the direction sought with a large enough effect; inconclusive means small, poorly fitted or top-dose-only effect, or another doubt; inactive means no such curve, though single readings can be large; an effect the other way counts as inactive or inconclusive.

Cc1ccc(-c2cn3c(n2)CO[C@@H](CNCc2ccccc2Cl)C3)cc1	hNpr1 antagonist inconclusive, 3T3 cytotox 89µM, HEK cytotox 89µM
O=C(NC1CCCCC1)C1CCc2nnc(C3CCN([S+](=O)([O-])c4ccccc4Cl)CC3)n21 (stereo not given)	none (no result: hNpr1 antagonist, Luciferase inh)
COc1ccc(-c2ccnc3nc(-c4cccs4)nn23)cc1OC	3T3 cytotox 7.08µM, HEK cytotox inconclusive
COc1ccccc1OC1CCN(Cc2cc3n(n2)CCNC3)CC1	none
COc1ccccc1-c1cc2c(ccn2C)c(C(=O)NCCN2CCNC2=O)n1	3T3 cytotox 100µM
Cn1ncc2c(C(=O)CCc3ccc(F)cc3)cc(-c3ccc(Cl)cc3Cl)nc21	3T3 cytotox 32µM, HEK cytotox 35µM (no result: hNpr1 antagonist, Luciferase inh)
CCC(=O)N1CCc2c(C(=O)NCc3cccnc3)cccc21	none
O=C(NCC(F)(F)F)C1CCCN1C(=O)c1cccc(-c2cccnc2)c1 (stereo not given)	none (no result: HEK293 viab, hNpr1 antagonist, SNCA expr inhib, Luciferase inh)
COc1cc(-c2onc(C)c2C(=O)N(C)Cc2ccccc2)cc(OC)c1OC	3T3 cytotox inconclusive, HEK cytotox inconclusive
COc1cccc(-c2ccc(C(=O)N3CCC(NC(=O)NC4CCCC4)CC3)cc2)c1	none (no result: hNpr1 antagonist, Luciferase inh)
CN(Cc1ccccc1)c1ccc2nnc(-c3ccccn3)n2n1	SNCA expr inhib inconclusive, 3T3 cytotox 45µM, HEK cytotox inconclusive
CC(C)NC(=O)c1ccc2nc(-c3cccnc3)oc2c1	none (no result: hNpr1 antagonist, Luciferase inh)
CCN(C(=O)Cn1cccc1-c1nc(-c2ccc(OC)c(F)c2)no1)c1ccccc1	HEK293 viab inconclusive, 3T3 cytotox inconclusive, HEK cytotox 44.7µM
O=C1CCCCCN1C1CCN(Cc2ccccc2C(F)(F)F)CC1	3T3 cytotox inconclusive, HEK cytotox 79.4µM
COc1cccc(-c2cccc(C(=O)N3CCCC3C(=O)NC3CC3)c2)c1 (stereo not given)	HEK cytotox inconclusive (no result: hNpr1 antagonist, Luciferase inh)
O=C(C1CC1)N1CCN(CCCn2nc3n(c2=O)CCCC3)CC1	none (no result: HEK293 viab, hNpr1 antagonist, SNCA expr inhib, Luciferase inh)
Cc1noc(C)c1-c1cc2cc(CNC(C)C)oc2c(NC2CCN(C)CC2)n1	HEK293 viab inconclusive, 3T3 cytotox inconclusive, HEK cytotox 63.1µM
CCS(=O)(=O)Nc1ccc(-c2nc(C3CCOC3)no2)cc1 (stereo not given)	none
N#Cc1cccnc1-c1ccc(C(=O)N2CCC(N[S+](=O)([O-])c3cccs3)CC2)cc1	3T3 cytotox inconclusive, HEK cytotox inconclusive (no result: hNpr1 antagonist, Luciferase inh)
Cc1c(Cl)cccc1-n1ncc(C(=O)N2CCc3ccccc3C2)c1C1CCN(C(=O)OC(C)(C)C)CC1	SNCA expr inhib 22.4µM (no result: hNpr1 antagonist, Luciferase inh, 3T3 cytotox, HEK cytotox)
CC(=O)N1CCC(Nc2cc(-c3ccc(Cl)cc3)nc3c(C)noc23)CC1	3T3 cytotox inconclusive, HEK cytotox inconclusive
CN(C)c1nc(N)nc(CNC(=O)c2csc(Cc3ccccc3)n2)n1	HEK cytotox inconclusive
O=C(Cc1ccc(Cl)cc1)NC1CCN(c2nccc(Nc3ccccc3Cl)n2)CC1	3T3 cytotox inconclusive, HEK cytotox inconclusive (no result: hNpr1 antagonist, Luciferase inh)
COc1cccc(-c2cn3cc(C(=O)NCc4cccnc4)nc3s2)c1	3T3 cytotox inconclusive, HEK cytotox 32µM (no result: hNpr1 antagonist, Luciferase inh)
Cc1nc(NC2CCCCC2)ncc1C(=O)O	HEK293 viab inconclusive
Cc1noc2c(N(C)C)cc(-c3cccnc3)nc12	3T3 cytotox inconclusive
COc1ccc(-c2cccc(COc3ccc4c(cnn4CC[S+](C)(=O)[O-])c3)c2)cc1	Luciferase inh inconclusive, 3T3 cytotox inconclusive, HEK cytotox inconclusive
c1ccc(-c2cn3c(n2)CO[C@@H](CNCC2CCCCC2)C3)cc1	3T3 cytotox 100µM, HEK cytotox 100µM
COCCn1c(=O)c(C(=O)N2CCN(C(=O)C3CCCC3)CC2)nc2cccnc21	none (no result: hNpr1 antagonist, Luciferase inh)
COc1cccc(-c2ccc(C(=O)N3CCC(NC(C)=O)CC3)cc2)c1	SNCA expr inhib inconclusive, 3T3 cytotox inconclusive, HEK cytotox inconclusive (no result: hNpr1 antagonist, Luciferase inh)
Cc1noc(C)c1S(=O)(=O)N1CCc2nn(Cc3ccccc3)c(=O)n2CC1	none (no result: hNpr1 antagonist, Luciferase inh)

Screening results from PubChem BioAssay.
